Screening data from PubChem BioAssay.
The list is not random: actives were taken first. Their share in the collection is about 3.7%.
Rce1 inh: blocks yeast Ras-converting enzyme; Q03530; yeast membranes, quenched prenylated peptide cleavage fluorescence; hit rate 0.27% among 290,000; calls only;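 active = fall in fluorescence gain of 50% or more versus controls, with final raw signal at or below 3038400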;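 also: plate controls were neutral control wells for no effect and wells lacking membranes for full effect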
Target sequence (Q03530 whole entry, looked up): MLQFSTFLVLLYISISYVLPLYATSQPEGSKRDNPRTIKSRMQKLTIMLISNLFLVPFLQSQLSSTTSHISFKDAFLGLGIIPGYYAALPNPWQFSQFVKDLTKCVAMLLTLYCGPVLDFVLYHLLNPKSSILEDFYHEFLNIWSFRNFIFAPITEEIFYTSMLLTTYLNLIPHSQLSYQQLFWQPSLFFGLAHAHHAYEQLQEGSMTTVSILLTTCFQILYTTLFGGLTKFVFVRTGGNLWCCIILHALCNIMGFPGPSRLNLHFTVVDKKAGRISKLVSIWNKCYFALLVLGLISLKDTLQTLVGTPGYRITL
TIM10 inh: inhibits growth of TIM10 yeast strain. hit rate 1.4% among 330,000. AID 463195. inhibition, % at 10 µM. S. cerevisiae TIM10 strain growth, BacTiter-Glo luminescence, 24 h;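 active = inhibition of 40% or more at the single tested concentration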;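 also: wild-type TIM10 isogenic control strain grown at permissive 25 °C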
PfHsp90 set2: growth inhibition of yeast expressing Plasmodium Hsp90; S. cerevisiae expressing PfHsp90, BacTiter-Glo ATP, 48 h; yeast lacking PDR1 and PDR3 efflux regulators; inhibition, % at 9.4 µM; hit rate 0.32% among 310,000;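 active = every replicate shows inhibition above about 80%, whatever the replicate mean, limit read from the data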;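 also: 0% = DMSO neutral controls and 100% = 20 µM radicicol positive controls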
tim23-1 inh: tim23-1 yeast growth inhibition; S. cerevisiae tim23-1 growth, BacTiter-Glo luminescence, 24 h; inhibition, % at 20 µM; hit rate 1.3% among 330,000; AID 463212;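 active = growth inhibition of the mutant yeast at or above 50%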;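 also: temperature-sensitive mutant grown at 25 °C; plate controls were DMSO-treated mutant yeast for no effect and medium wells lacking yeast for full effect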
tim10-1 inh: tim10-1 yeast growth inhibition. hit rate 2.2% among 330,000. S. cerevisiae tim10-1 ts strain growth, BacTiter-Glo, 24 h. inhibition, % at 20 µM;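 active = inhibition of at least 40%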;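 also: mutant grown at 25 °C; 0% = DMSO wells with yeast and 100% = wells holding no yeast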
TIM10 conf: confirmation of TIM10 yeast growth inhibitors; shares compounds with TIM10 inh; S. cerevisiae tim10 strain growth, BacTiter-Glo luminescence, 24 h; inhibition, % at 10 µM; hit rate 63% among 4,600; AID 463215;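 active = inhibition of yeast growth at or above a set limit in either of two replicates at 10 µM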;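 also: this counterscreen used the strain with wild-type TIM10; 0% = yeast with DMSO and 100% = medium wells lacking yeast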
* marks the source's active call; other numbers are inactive results; i = inactive; nt = no result given.

SMILES	Rce1 inh	TIM10 inh	PfHsp90 set2	tim23-1 inh	tim10-1 inh	TIM10 conf
CCc1ccccc1NC(=S)NCC1CCN(c2ccc(OC)cc2)C1 (stereo not given)	i	40*	7	48	-4	53*
Cc1ccc(N2CC(C(=O)OCC(=O)c3ccc(C)c([N+](=O)[O-])c3)CC2=O)cc1 (stereo not given)	i	8	17	6	15	nt
O=C(COC(=O)c1cccc(S(=O)(=O)N2CCCCC2)c1)NC1CCCCC1	nt	14	6	11	22	nt
NC(=O)[C@@H]1CCOc2c(I)cc([N+](=O)[O-])cc2C(=O)N[C@@H](CO)C(=O)NCC(=O)N1	i	-6	-9	10	-6	nt
CC(=O)Nc1ccc(N2CC(C)(C)C2=O)cc1	i	-9	-10	-2	-4	nt
N/C(=N\OC(=O)c1ccc2ccccc2c1)c1ccccn1	i	45*	20	13	36	51*
Cc1[nH]nc(N=CC2=C(O)CC(C)(C)CC2=O)c1-c1ccc(Cl)cc1	i	41*	-2	21	36	30*
COc1ccccc1C1(CC(=O)N2CCCCC2)CCOC(C(C)C)C1 (stereo not given)	i	48*	-2	34	35	17
Cc1ccc2nc(NC(=O)c3cccs3)sc2c1	nt	22	7	27	26	nt
COc1cc(OC)cc(C(=O)NC2=NCCS2)c1	i	11	9	7	9	nt
O=C(c1ccc(S(=O)(=O)Nc2ccccc2)cc1)N1CCCCCCC1	i	4	12	4	8	nt
COc1ccc(C(=O)N2CCCC(c3ccccc3)=N2)cc1	i	45*	5	39	40	22
Cc1ccc(CNC(=O)c2cn(C3CCCCC3)c(=O)c3c2c2ccccc2n3C)o1	i	43*	-30	26	26	-10
Cc1ccc(C)c(N2CCN(C(=O)C3CCN(c4nc(C)cc(C)n4)CC3)CC2)c1	i	38	30	39	27	nt
CCCN(C(=O)Cn1ncc2c(=O)oc3ccccc3c21)c1cccc(C)c1	i	41*	7	31	33	16
O=C(COc1ccccc1)Nc1ccc(S(=O)(=O)N2CCCCCC2)cc1	i	71*	-5	35	38	60*
CCOCCCNC(=O)c1ccc(N2CC3CC(C2)c2cccc(=O)n2C3)c(NC(=O)Nc2cccc(OC)c2)c1 (stereo not given)	i	1	-16	-14	-1	nt
Cc1cc(C)cc(OCc2ccc(C(=O)NN)o2)c1	i	11	6	16	25	nt
Cc1cc(NC(=O)COC(=O)[C@@H](NS(=O)(=O)c2ccc(Br)cc2)C(C)C)no1	i	-9	6	7	8	nt
CCc1ccc(NCc2cc3c(C)nn(-c4ccccc4)c3[nH]c2=O)cc1	i	10	33	14	13	nt
CC(=O)C1=C(C)Nc2ncnn2C1c1ccccc1F (stereo not given)	i	97*	-3	1	2	8
CCCCN1CC(=O)N2[C@H](c3ccc(Cl)cc3)[C@@H]3C(=O)N(CC)C(=O)[C@@H]3[C@]2(C)C1=O	i	53*	1	-10	-1	-7
CC(C)C(c1nnnn1Cc1ccco1)N1CCN(c2nc3ccccc3s2)CC1 (stereo not given)	i	45*	16	21	28	-25
Cc1ccccc1NCc1nnc2n1CCCCC2	i	2	0	10	7	nt
COc1ccc2[nH]c3c(c2c1)CCNC3c1ccc([N+](=O)[O-])o1 (stereo not given)	i	41*	18	12	-43	54*
SMILES	Rce1 inh	TIM10 inh	PfHsp90 set2	tim23-1 inh	tim10-1 inh	TIM10 conf
COc1ccc(NC(C)C(=O)Nc2cc(C(F)(F)F)ccc2N2CCOCC2)c(OC)c1 (stereo not given)	i	41*	-3	33	28	15
Cc1ccc(N(CCC#N)C(=O)CSc2nnc3ccccn23)cc1	nt	-3	-2	-7	-8	nt
COc1cc(/C=C/C(=O)c2ccc(F)cc2)cc(OC)c1OC	i	42*	11	48	39	42*
CC(=O)NC1c2ccccc2C(=O)N1Cc1ccccc1 (stereo not given)	i	0	-4	-10	14	nt
CCN(CC)Cc1ccc(NC(=O)c2sc3cc(Cl)ccc3c2Cl)cc1	i	44*	12	19	18	40*
CCc1ccc(CN2CCCC(CNC(=O)c3cccc(OC)c3OC)C2)cc1 (stereo not given)	i	-2	3	2	2	nt
O=C1CN(C(=O)COC(=O)c2c(F)cccc2Cl)c2ccccc2N1	nt	12	7	10	1	nt
O=c1[nH]cnc2ncc(-c3ccc(O)cc3)nc12	i	41*	-7	16	4	-10
Nc1cc(OC(=O)c2cccs2)nn1S(=O)(=O)c1ccccc1	i	55*	-12	15	37	1
CCOC(=O)C1=C(C)NC2=C(C(=O)c3ccccc32)C1c1ccc([N+](=O)[O-])o1 (stereo not given)	i	49*	-26	48	31	40*
COc1ccc(/C=C/C(=O)c2ccc(C(=O)/C=C/c3ccc(OC)c(OC)c3)cc2)cc1OC	i	-5	-8	8	22	nt
Cc1ccc(Cl)cc1NC(=S)N1CCC(c2ccccc2)C1 (stereo not given)	i	52*	0	14	37	37*
Oc1cccc2c(NC(=S)Nc3ccc(SC(F)F)cc3)cccc12	i	52*	-23	47	38	42*
O=C(Oc1ccc2c3c(c(=O)oc2c1)CCCC3)c1ccco1	i	44*	13	50	30	45*
CCNC(=S)N=Nc1c(O)[nH]c2ccc(C(C)C)cc12	i	41*	0	35	32	-20
CN(c1ccccc1)S(=O)(=O)c1ccc(NC(=S)NC(=O)C2CC2)cc1	i	41*	-11	34	32	-3
O=C(Nc1ccccc1[N+](=O)[O-])c1cncc(Br)c1	i	17	12	1	13	nt
Cc1ccc(NC(=O)Nc2ccccc2F)cc1S(=O)(=O)N1CCOCC1	nt	27	7	21	27	nt
S=C(NCc1ccccc1)N1CCN(c2cccc(Cl)c2)CC1	i	46*	-7	45	26	15
O=C(c1ccco1)N1CCN=C1SCc1ccc(F)cc1	i	6	-4	0	5	nt
O=C(Nc1ccc2c(c1)OCO2)c1ccc2c(c1)OCO2	i	6	12	13	12	nt
Cc1ccc2c(c1)Oc1ccc([N+](=O)[O-])cc1C(=O)N2	i	8	-3	3	13	nt
Cc1ccc(CNC(=S)NC2CCC(C(C)(C)C)CC2)cc1 (stereo not given)	i	42*	-71	43	36	18
COc1ccc(C2C=C(c3ccc(F)cc3)NC(=S)N2)cc1OC (stereo not given)	i	16	nt	-16	25	nt
COc1cccc(N2CC(NC(=O)C(=O)c3c[nH]c4ccccc34)CC2=O)c1 (stereo not given)	i	11	nt	18	13	nt
Cc1cc(NCCCO)n2nc(-c3cccs3)cc2n1	i	8	-6	-6	24	nt
CCC(C)(C)n1nnnc1C(c1cccs1)N1CCc2ccccc21 (stereo not given)	i	50*	-36	47	33	34*
